Screening data deposited in PubChem BioAssay by National Center for Advancing Translational Sciences (NCATS).
Hsp90 Hop PPI = changes Hsp90-Hop TPR2A binding signal, up or down. AlphaScreen TPR2A-His6 binding biotin-Hsp90 C-terminal peptide. Potency, µM (doses to about 57 µM), inactives show at the top dose activity change, negative = inhibition. 71,000 tested, 0.44% active; active means well fitted curve in either direction with a large enough effect; inconclusive means small, poorly fitted or top-dose-only effect, or another doubt; further: on the % scale 0 is the no-effect control and ±100 the full control effect
15-hLO inh = 15-hLO (ALOX15) enzyme inhibition; AID 887; 74,000 tested, 1.4% active; purified 15hLO-1, xylenol orange hydroperoxide absorbance; P16050; Potency, µM (doses to about 57.1 µM), inactives show at the top dose activity change, negative = inhibition, usual class: inhibitors; further: on the % scale 0 is the no-effect control and ±100 the full control effect; nearly all actives have a fitted effect of over 55% in size
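Compounds were preincubated 15 min at room temperature with 40 nM purified human enzyme (25 mM Hepes pH 7.5, 0.01% Triton X-100); 50 uM arachidonic acid reacted 6 min. Fe-xylenol orange detection, 30 min, absorbance ratio 573/405 nm.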
PK Bst = pyruvate kinase (B. stearothermophilus) modulation. Potency, µM. 51,000 tested, 1.2% active. AID 361. purified pyruvate kinase, luminescence ATP production; ribose 5-phosphate activator present at AC10; in the data active means potency below about 11 µM; inconclusive means mostly about 12 µM to 25 µM;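 the screen sought inhibitors and activators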;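 further: scaled between full activation by ribose 5 phosphate and full inhibition by luteolin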
GBA mod = alters purified human glucocerebrosidase activity; AID 360; 48,000 tested, 1.1% active; Potency, µM; purified enzyme, resorufin glucoside fluorescence (screen aimed at inhibitors), 20 min; P04062; in the data active means potency below about 15 µM; inconclusive means mostly about 16 µM to 33 µM;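 further: the screen sought inhibitors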
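Compounds titrated against 0.2 nM normal enzyme, 30 uM resorufin beta-D-glucopyranoside substrate, citrate/phosphate buffer with taurocholate and tween-20, pH 5.9. Reaction ran 20 min at room temperature; fluorescence (Ex 548/Em 600) gave AC50.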
USP2a inh = blocks human ubiquitin-specific protease USP2a | USP2a enzymatic assay, qHTS inhibition | Potency, µM (series often up to 38.3 µM), for the others: at the highest dose activity change, negative = inhibition, usual class: inhibitors | 60,000 tested, 0.1% active | AID 927; further: nearly all actives have a fitted effect of over 60% in size
Target sequence (O75604 whole entry, looked up): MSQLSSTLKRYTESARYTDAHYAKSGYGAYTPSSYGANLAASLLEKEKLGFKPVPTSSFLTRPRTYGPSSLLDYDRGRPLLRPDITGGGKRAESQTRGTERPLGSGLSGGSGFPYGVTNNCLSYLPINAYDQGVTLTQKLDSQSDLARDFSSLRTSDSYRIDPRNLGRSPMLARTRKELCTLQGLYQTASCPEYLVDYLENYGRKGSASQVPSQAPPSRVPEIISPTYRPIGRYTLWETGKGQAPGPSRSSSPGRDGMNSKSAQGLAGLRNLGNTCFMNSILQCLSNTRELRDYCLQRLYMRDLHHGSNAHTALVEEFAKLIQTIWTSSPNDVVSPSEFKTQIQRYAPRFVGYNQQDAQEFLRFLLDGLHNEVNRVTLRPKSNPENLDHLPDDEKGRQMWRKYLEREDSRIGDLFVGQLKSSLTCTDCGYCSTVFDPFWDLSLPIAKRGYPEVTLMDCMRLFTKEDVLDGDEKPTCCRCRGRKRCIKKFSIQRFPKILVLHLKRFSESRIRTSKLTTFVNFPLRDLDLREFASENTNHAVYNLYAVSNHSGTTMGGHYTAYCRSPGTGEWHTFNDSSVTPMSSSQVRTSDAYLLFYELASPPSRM
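Inhibition is measured in a cell-free coupled assay with 20 nM USP2 core, 20 nM Ub-PLA2 and 20 uM NBD C6-HPC, 2.5 h incubation. Activity normalized to NEM control.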
Tau filament bind = tau filament binding. P10636. recombinant tau filaments, thioflavin S fluorescence, 15 h; filaments grown with octadecylsulfate alongside compound. Potency, µM (top dose mostly 57.1 µM), inactives show at the highest dose activity change, negative = inhibition. 71,000 tested, 2% active. AID 596;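 further: on the % scale 0 is the no-effect control and ±100 the full control effect; actives lower thioflavin S fluorescence by blocking filaments or displacing dye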
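Assay mix: 1 uM His-tagged tau, 30 uM sodium octadecylsulfate, thioflavine S dye in HEPES/NaCl/DTT buffer. Compound is added prior to the inducer. Fluorescence after 15 h at 37 C.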
The depositor's hits bear a star; i = inactive; ? = inconclusive; · = not tested or not shown; [ ] = another dose, or the depositor's remark. This is a sample that favours compounds with a hit; in the whole collection about 4.6% have one here. Unless noted, the call rests on the fitted dose curve; in most records, active means well fitted curve in the direction sought with a large enough effect; inconclusive means small, poorly fitted or top-dose-only effect, or another doubt; inactive means no such curve, though single readings can be large; an effect the other way counts as inactive or inconclusive. Potency means the concentration at half of the fitted maximal effect.

SMILES	Hsp90 Hop PPI	15-hLO inh	PK Bst	GBA mod	USP2a inh	Tau filament bind
CC#C[C@]1(O)CC[C@H]2[C@@H]3CCC4=CC(=O)CCC4=C3[C@H](c3ccc(N(C)C)cc3)C[C@@]21C	?	10µM*	·	·	25%	32µM*
COc1ccc(NC(=O)Nc2ccc3c(c2)N(C)C(=O)CS3)cc1OC	-14%	-24%	·	·	·	20µM*
CCCCCCn1c(-c2ccco2)nc2oc3cc(OC)ccc3c(=O)c2c1=O	-2%	-26%	>57	>77	31%	3.2µM*
CCOC(=O)c1cnc(-n2nc(C)cc2C)nc1NC	?	19%	·	>77	5%	24%
O=C(c1ccccc1Br)N1CCN(c2ccccc2)CC1	-4%	0%	>57	>77	1%	13%
Cc1[nH]c(=O)[nH]c(=O)c1S(=O)(=O)N1CCCC(C(=O)NCCc2ccc(Cl)cc2)C1 (stereo unspecified)	-1%	-5%	>57	?	4%	1%
O=C(Nc1ccc2c(c1)ncn2-c1ccccc1)c1ccco1	2%	-17%	10*	>77	6%	-5%
Cc1cc(NC(=O)c2cc(-c3cccnc3)nc3c(C)c(C)ccc23)no1	-5%	-10%	>57	>77	56%	2%
FC(F)(F)c1ccccc1-c1cncnc1NCCc1cnc[nH]1	2%	3%	·	·	1%	5%
c1ccc(OCCOc2ncnc3ccccc23)cc1	4%	4%	>57	>77	-2%	-9%
Cc1cc(NCCCn2ccnc2)n2ncc(-c3ccccc3)c2n1	-5%	17%	2*	·	15%	-18%
C=CCn1c(N)c(-c2nc3ccccc3n2C)sc1=S	-8%	-8%	>57	>77	15%	16µM*
CN1CCN(c2nc(-c3ccc(N(C)C)cc3)nc3ccccc23)CC1	?	2%	·	·	21%	13µM*
CCn1c(C(=O)NCCCc2ccccc2)cc2sccc21	·	20µM*	·	·	·	·
CC(=O)c1sc(NC(=O)c2ccc(Cn3cc(Br)cn3)o2)nc1C	-4%	-7%	>57	>77	13%	-9%
Cn1c2c(c3ccccc31)CC/C2=N\O	-8%	25µM*	·	·	·	4%
COC(=O)C1=C2SC(C)C(=O)N2C(N)=C(C#N)C1c1ccc(OC)c(OC)c1 (stereo unspecified)	-4%	3%	>57	>77	10%	7%
Cc1cc(C)n2c(SC/C(O)=C(\C#N)c3nc4ccccc4[nH]3)nnc2n1	-13%	-29%	>57	·	6%	10µM*
COc1cccc(C(=O)Nc2cccc(NC(C)=O)c2)c1	3%	-2%	·	·	-9%	-7%
CCCc1[nH]n(-c2nc3ccccc3s2)c(=O)c1C=NCC1CCCO1 (stereo unspecified)	1%	102%	·	13*	122%	21%
Cc1cccc(N2C(=O)CC(N3CCN(Cc4ccc5c(c4)OCO5)CC3)C2=O)c1 (stereo unspecified)	-5%	-23%	·	·	26%	-12%
COc1cc(C(Nc2ccc3c(c2)OCO3)C(=O)NC2CCCCC2)cc(OC)c1OC (stereo unspecified)	?	0.63µM*	>57	>77	25%	-23%
CC(=O)c1cccc(NC(=O)NCc2cccs2)c1	-2%	-4%	>57	>77	-7%	7%
COC(=O)C1=C(C)N=c2s/c(=C/c3cccs3)c(=O)n2C1c1cccs1 (stereo unspecified)	-4%	5%	>57	·	16%	1µM*
COc1ccc(CC(=O)NCc2nnc(SCC(=O)Nc3nccs3)n2-c2ccccc2)cc1	-4%	7%	·	·	·	3%
SMILES	Hsp90 Hop PPI	15-hLO inh	PK Bst	GBA mod	USP2a inh	Tau filament bind
O=C(NCCC1=CCCCC1)C1CCCN(S(=O)(=O)c2cccc3cccnc23)C1 (stereo unspecified)	?	20µM*	·	·	·	1%
C/C(N)=C(/C#N)C(=O)CSc1nnc(Nc2cccc(C)c2C)s1	-5%	-17%	i	>77	33%	-4%
CCOC(=O)c1c(-c2ccc(C)o2)csc1N	?	1.6µM*	·	·	30%[7.66 µM]	-3%[11.4 µM]
COc1ccc(N2CCCn3c2nc2c3c(=O)n(CCc3ccccc3)c(=O)n2C)cc1	-3%	2%	>57	12*	9%	-12%
COC(=O)C1=NOC2(C=C(Br)C(OC)=C(Br)C2=O)C1 (stereo unspecified)	·	2%[11.4 µM]	·	·	·	·
COc1cccc(NC(=O)c2nnn(CCc3ccccc3)c2N)c1	-9%[2.3 µM]	1%	·	·	·	-16%
CN(C)S(=O)(=O)c1ccc(C(=O)OCCCN=C2NS(=O)(=O)c3ccccc32)cc1	-3%	6%	·	·	·	0%
CN(CCc1ccccn1)c1ccc2c(c1)C(=O)c1ccccc1-2	?	2%[11.4 µM]	·	·	·	4µM*
O=C(O)[C@H]1CN[C@H](C(=O)O)C1	-6%	?	·	·	·	40µM*
O=C(COC(=O)C1=COCCO1)Nc1ccc2c(c1)OCO2	-3%	-10%	>57	>77	0%	-14%
Cc1[nH]nc2c1C(c1ccccc1)C1=C(CC(C)(C)CC1=O)N2 (stereo unspecified)	-2%	9%	>57	·	-6%	8%
O=C1C(=O)N(Cc2ccco2)C(c2cccc(Cl)c2)/C1=C(\O)c1ccc2c(c1)OCCO2 (stereo unspecified)	2%	30%	>57	>77	38%	-3%
CCN(CC)S(=O)(=O)c1cccc(-c2nnc(SCC(=O)c3cc(C)n(C)c3C)o2)c1	-2%	5%	>57	>77	19%	-4%
CC(=O)Nc1nc(-c2ccccc2)nc(-c2ccccc2OC(C)=O)n1	-13%	16µM*	·	·	12%	1.3µM*
CCCCOC(=O)C(C#N)c1nc2ccccc2nc1N1CCOCC1 (stereo unspecified)	?	-22%	>57	>77	8%	4µM*
CCOc1ccc(OCC)c2sc(C)nc12	3%	1%	3.4*	>77	4%	13%
N#Cc1cccc(-c2nccc(-n3ccnc3)n2)c1	-23%	10µM*	·	·	25%	0%
O=C(O)c1ccc(NCc2cccnc2)cc1	-8%	-3%	>57	>77	2%	15%
C=CCn1c(SCC(=O)Nc2ccc(NC(=O)c3ccco3)c(OC)c2)nnc1-c1ccncc1	-6%	0%	>57	>77	24%	13µM*
CC(C)CNC(=O)NC1C(NC(=O)NCC(C)C)N(C)C(=O)N1C (stereo unspecified)	-1%	2%	10*	>77	-1%	1%
COc1ccc(S(=O)(=O)c2c(N)n(Cc3ccco3)c3nc4ccccc4nc23)cc1	10%	20µM*	>57	>77	6%	-20%
CC(=O)Nc1ccc(N/C=C/C(=O)c2ccc(C)o2)cc1	-3%	-3%	i	>77	1%	25%
Cc1cc(C)nc(SCC(=O)O)n1	1%	6%	>57	>77	4%	0%
CC(C)CNC(=O)c1c(N)n(/N=C/c2ccccn2)c2nc3ccccc3nc12	·	·	>26	·	·	·
O=C(COc1ccc2oc(-c3ccccc3)cc(=O)c2c1)NCc1ccco1	-3%	?	4.1*	>77	4%	99%
O=C(O)CCC(=O)c1ccc(-c2ccccc2)cc1	2%[26 µM]	3%	·	·	-10%	-2%[25.6 µM]
O=C(O)c1cc(-c2ccc3cc4c(cc3c2)OCO4)nc2ccccc12	2%[11 µM]	-1%[11.4 µM]	·	·	·	-6%[11.4 µM]
Nc1nc2c(s1)CCc1c-2cnn1-c1ccccc1	-26%	2.5µM*	10*	>77	-24%	20µM*
